# The list is not random: actives were taken first. Their share in the collection is about 2.5%.
# EWS-Fli block – inhibitors of EWS/Fli oncoprotein transcriptional activity; A673 NR0B1-luciferase reporter, viability-normalised; inhibition, % at 12.6 µM; 350,000 compounds, 0.67% hits;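 active = mean inhibition of at least 50% after viability correction, with every replicate also passing that limit; inconclusive = mean reaches 50% but only one of two replicates passes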;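 note: firefly luciferase signal divided by Alamar Blue viability fluorescence both relative to DMSO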
# LGR2 inh – inhibitors of bursicon-induced Drosophila LGR2 receptor cAMP signaling. HEK293 LGR2, CRE-luciferase, bursicon-stimulated, 4 h. inhibition, % at 9.99 µM. 380,000 compounds, 0.35% hits. AID 720647;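 active = drop in luminescence signal, shown as inhibition above about 50% in the replicate tests, limit read from the data, passing the limit was not always enough; inconclusive = probably only some replicates passing the limit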;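 note: agonist challenge used bursicon conditioned medium at about half maximal strength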
# TROY signal inh – blocks TROY-dependent signaling in reporter cells; 360,000 compounds, 0.98% hits; AID 1347056; Q293 LMP1-TROYcd NF-kB luciferase reporter, 4 h; inhibition, % at 10 µM;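 active = compounds whose plate-normalised and pattern-corrected inhibition of the luciferase reporter signal at the single screening dose is 50% or more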
# LMP1 NFkB inh – Epstein-Barr LMP1 NF-kappaB reporter inhibition | AID 504558 | 350,000 compounds, 0.69% hits | LMP1-induced NF-kappaB luciferase reporter cells, luminescence | inhibition, % at 12.5 µM; in the data active = inhibition above about 41%; inconclusive = no clear call, values can overlap the other calls;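 note: 0% = neutral control wells and 100% = reference inhibitor control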
# TWEAK Fn14 block – inhibitors of TWEAK-Fn14 interaction signaling | TWEAK-stimulated Fn14 reporter cells, luciferase luminescence, 8 h | inhibition, % at 10 µM | 360,000 compounds, 2% hits; in the data active = inhibition above about 50%
# Starred values were filed as active, the others as inactive; ? = inconclusive; . = no result given.
SMILES,EWS-Fli block,LGR2 inh,TROY signal inh,LMP1 NFkB inh,TWEAK Fn14 block
COc1ccc(NC(=O)N(C)C[C@@H]2Oc3c(NC(=O)Nc4c(C)noc4C)cccc3C(=O)N([C@H](C)CO)C[C@H]2C)cc1,-3,-7,.,.,.
O=C(CCl)Nc1ccc(N=Nc2ccccc2)cc1,-5,-112,-64,-23,-10
COc1cc(/C=C/C(=O)N2CCCN(C(=O)/C=C/c3cc(OC)c(OC)c(OC)c3)CC2)cc(OC)c1OC,.,4,3,-1,-2
O=C(C[C@H]1C=C[C@H](NC(=O)NC2CCCCC2)[C@@H](CO)O1)NCc1ccccc1,1,12,.,.,.
Cc1ccc(NC(=O)CSc2ccccc2)cc1S(=O)(=O)N1CCCCC1,13,5,17,6,18
CCCOc1ccc(/C=N/Nc2ccccc2[N+](=O)[O-])c(OCCC)c1,-19,8,35,3,56*
CCCc1ccc(-c2ccc(/C=C/C(=O)O)cc2)nc1,56*,58*,14,75*,94*
C[C@@H]1CN([C@@H](C)CO)S(=O)(=O)c2ccc(-c3ccccc3)cc2O[C@@H]1CN(C)Cc1ccccc1,15,15,.,.,.
C=C1C(=O)OC2C1CCC(C)=C1C(=O)C3OC3(C)C12 (stereo not given),47,99*,41,25,95*
C[C@@H]1CN([C@@H](C)CO)C(=O)c2cc(NC(=O)CCC(F)(F)F)ccc2O[C@@H](C)CCCCO[C@H]1CN(C)Cc1ccc2c(c1)OCO2,-9,-9,.,.,.
C[C@H](O)C#Cc1cnc2c(c1)C(=O)N([C@H](C)CO)C[C@@H](C)[C@H](CN(C)Cc1ccccn1)O2,-3,9,.,.,.
COc1ccc(S(=O)(=O)Nc2cc(SCC(=O)O)c(O)c3ccccc23)cc1,-1,-14,51*,-9,93*
CCCCCc1ccc(-c2ccc(/C=C/C(=O)O)cc2)nc1,.,-2,-31,43*,60*
O=C(NNC(=O)c1ccccn1)c1cccc([N+](=O)[O-])c1,16,-2,16,6,5
O=C(Nc1ccc(Br)c2ccccc12)c1ccc2ccccc2c1O,-3,30,51*,16,55*
O=C(NCCC1=CCCCC1)C1CC(=O)N(Cc2ccccc2)C1 (stereo not given),.,4,5,-3,95*
CN(C)C(=O)C[C@@H]1CC[C@H](NC(=O)C2CC2)[C@@H](CO)O1,-3,.,.,.,.
COc1ccc(-c2ccccc2[C@@H]2[C@@H](CO)N(C(=O)NC(C)C)[C@H]2C#N)cc1,-3,-20,.,.,.
COc1cc(OC)nc(-n2ncc(Br)c(Br)c2=O)n1,48,103*,63*,65*,103*
CCOc1ccc(NC(=S)Nc2cccc3ccccc23)cc1,-43,-48,31,-11,68*
O=C(O)C(c1ccccc1)C(c1ccccc1)c1ccccc1 (stereo not given),1,7,3,5,-1
C[C@H]1CN([C@@H](C)CO)C(=O)Cc2cc(NS(=O)(=O)c3ccc(F)cc3)ccc2O[C@@H]1CN(C)S(C)(=O)=O,4,2,.,.,.
Cc1nc(SCc2nc3cc(Cl)c(F)cc3[nH]2)c2oc3ccccc3c2n1,9,18,6,19,53*
O=C(O)c1cccc(Nc2nc(N3CCOCC3)nc(N3CCOCC3)n2)c1,.,8,1,6,-3
COc1ccc2[nH]c3c4c(ccc3c2c1)C(=O)C=CC4=O,48,12,43,-26,72*
CC(C)NC(=O)N(C)C[C@@H]1Oc2cc(C#Cc3ccccn3)ccc2S(=O)(=O)N([C@@H](C)CO)C[C@@H]1C,-2,-12,.,.,.
Cc1ccc(C)c2c1CCC(=Cc1ccccc1[N+](=O)[O-])C2=O,4,-3,-31,3,17
COc1ccc(CN(C)C[C@H]2Oc3c(NS(=O)(=O)c4ccccc4)cccc3C(=O)N([C@@H](C)CO)C[C@@H]2C)cc1,-7,-3,.,.,.
COc1ccc(NC(=O)N(C)C[C@H]2Oc3c(NC(=O)Nc4ccc(C(F)(F)F)cc4)cccc3C(=O)N([C@H](C)CO)C[C@H]2C)cc1,13,-25,.,.,.
Cc1cc(C)nc(Nc2nc(C(N)Cc3ccc(C(F)(F)F)cc3)cs2)n1 (stereo not given),21,4,-4,.,-110

# Screens from PubChem BioAssay.
